Only some compounds are listed: those with a hit (about 18% of all), similar ones and a draw of the others.
DT40 TDP1 CPT: growth inhibition of DT40 Tdp1-/-;hTDP1 cells with camptothecin (screen for TDP1 inhibitors); chicken DT40 Tdp1-/-;hTDP1 cells + 20 nM CPT, ATP luminescence, 48 h; 420,000 tested, 12% active; Potency, µM (titrated, usually from 46.2 µM), actives largely listed as inhibitors; further: nearly all actives have a fitted effect of over 55% in size
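Cell growth measured by CellTiter-Glo luminescence after a minimum 48 h, 37 C compound exposure with 20 nM CPT in Tdp1-knockout DT40 cells stably expressing hTDP1, seeded 400/well; qHTS titration format.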
TGFb SMAD3 inh: inhibitors of TGF-b signaling. HepG2 CAGA-GFP TGF-b/SMAD3 reporter, GFP fluorescence, 18 h; TGF-beta stimulated, 500 pg/mL final. Potency, µM (doses to about 46.1 µM), hits mostly inhibitors. 410,000 tested, 1.2% active. AID 588855; further: nearly all actives have a fitted effect of over 65% in size
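GFP signal (ex488/em500-530) from TGF-beta-stimulated HEPG2 CAGA-GFP cells, 500 pg/mL final, 18 h at 37 degrees C in DMEM plus 1% FBS, normalized to unstimulated and DMSO-stimulated controls.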
DT40 TDP1 no CPT: qHTS for Inhibitors of human tyrosyl-DNA phosphodiesterase 1 (TDP1): qHTS in cells in absence of CPT | DT40 Tdp1-/- hTDP1 cells, no CPT, ATP luminescence, 48 h | 420,000 tested, 15% active | Potency, µM (series often up to 46.2 µM), hits mostly inhibitors; further: nearly all actives have a fitted effect of over 55% in size
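Cells were dispensed at 400 per well, compounds added by pin tool, plates incubated ≥48 hr at 37 °C, then CellTiter-Glo added for 30 min at room temperature before luminescence reading. Line: DT40 Tdp1-/- complemented with hTDP1; camptothecin omitted.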
HepG2 tox: kills HepG2 cells in TGF-b inhibitor counter-screen | AID 588856 | HepG2 CAGA-GFP viability, ATP luminescence, 18 h | 410,000 tested, 0.76% active | Potency, µM (top dose mostly 46.1 µM), usual class: cytotoxic
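HepG2 CAGA-GFP cells (1000/well, DMEM with 1% FBS) received compound, then TGF-beta at 500 pg/mL final, and were incubated 18 hours at 37 degrees C. Viability was read by CellTiter-Glo luminescence. Media-only wells were set as complete cell-killing and DMSO as no toxicity.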
IL1B secr inh: blocks inflammasome-driven IL-1 beta release | THP-1 LPS/ATP IL-1B secretion, AlphaLISA, 16 h; hits give low values | activity change, % at 57.5 µM | 360,000 tested, 4.7% active | AID 743279; in the data active means activity change below about -50%; inconclusive means mostly about -30% to -49%
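Secreted IL-1B measured by AlphaLISA bead assay after 16 h compound exposure of THP-1 cells; compounds (final up to 57.5 uM) added 1 h before LPS (250 ng/mL) and ATP (1.25 mM) stimulation; lower signal means less secretion.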
TDP1 inh: blocks human tyrosyl-DNA phosphodiesterase 1. Q9NUW8. recombinant TDP1, AlphaScreen DNA substrate cleavage. Potency, µM (doses to about 130 µM), usual class: inhibitors. 350,000 tested, 0.28% active. AID 485290; further: nearly all actives have a fitted effect of over 40% in size
Target sequence (Q9NUW8 whole entry, looked up): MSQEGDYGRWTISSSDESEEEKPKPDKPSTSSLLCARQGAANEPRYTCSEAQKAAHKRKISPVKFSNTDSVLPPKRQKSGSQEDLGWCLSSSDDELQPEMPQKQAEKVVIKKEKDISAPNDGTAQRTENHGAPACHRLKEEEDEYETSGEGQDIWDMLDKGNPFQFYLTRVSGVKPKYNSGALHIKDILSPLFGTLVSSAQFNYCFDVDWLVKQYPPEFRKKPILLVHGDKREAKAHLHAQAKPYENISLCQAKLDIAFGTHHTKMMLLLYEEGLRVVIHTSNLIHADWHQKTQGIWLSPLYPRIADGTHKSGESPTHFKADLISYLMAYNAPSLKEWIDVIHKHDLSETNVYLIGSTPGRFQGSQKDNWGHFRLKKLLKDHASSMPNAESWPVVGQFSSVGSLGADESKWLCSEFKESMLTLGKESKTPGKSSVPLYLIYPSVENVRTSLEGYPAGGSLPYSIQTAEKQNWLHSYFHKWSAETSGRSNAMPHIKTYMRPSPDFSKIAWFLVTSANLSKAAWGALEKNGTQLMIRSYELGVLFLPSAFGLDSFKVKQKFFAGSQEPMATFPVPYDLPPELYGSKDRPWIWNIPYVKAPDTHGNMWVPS
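E. coli-derived human Tdp1, 1 nM final. Cpd preinc 15 min RT; substrate 15 nM final, 5 min RT; AS bead mix 10 ug/ml final, 10 min RT. Signal loss = tyrosine-FITC cleavage. No-enzyme wells = max signal.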
Large screens that a line does not name were inactive. Unless noted, the call rests on the fitted dose curve; in most records, active means well fitted curve in the direction sought with a large enough effect; inconclusive means small, poorly fitted or top-dose-only effect, or another doubt; inactive means no such curve, though single readings can be large; an effect the other way counts as inactive or inconclusive.

Cc1nc2ccccc2n1CC(=O)NC1CCCC1	none
O=C(CSc1ccc2ccccc2c1)NCCc1ccc(O)c(O)c1	DT40 TDP1 CPT 16µM, DT40 TDP1 no CPT 23µM, IL1B secr inh -53
COc1ccc(C)cc1NC(=O)CN1CCN(c2ccccc2F)CC1	DT40 TDP1 CPT inconclusive, DT40 TDP1 no CPT 13µM
COc1cc(Cl)ccc1OCc1cc(C(=O)N[C@H]2CCCCNC2=O)no1	none
CC1C/C(=C/c2ccccn2)C(=O)/C(=C/c2ccccn2)C1 (stereo not drawn)	DT40 TDP1 CPT 0.517µM, TGFb SMAD3 inh 1.26µM, DT40 TDP1 no CPT 0.517µM, IL1B secr inh -54.1
CC(=O)N1CCc2cc(S(=O)(=O)Nc3ccc(C)c(C)c3)ccc21	none (no result: DT40 TDP1 CPT, TGFb SMAD3 inh, DT40 TDP1 no CPT, HepG2 tox, IL1B secr inh)
CCOc1ccc(NC(=O)c2ccc(NC(=O)c3cn4c5c(c(N6CCN(C)CC6)c(F)cc5c3=O)OCC4C)cc2)cc1 (stereo not drawn)	DT40 TDP1 CPT 5.2µM, DT40 TDP1 no CPT 4.6µM
COc1cccc(C(=O)Nc2cccc(-c3nnc(-c4ccccc4)o3)c2)c1	DT40 TDP1 CPT inconclusive, DT40 TDP1 no CPT 18.4µM (no result: TDP1 inh)
CC(=O)c1nn(-c2ccccc2)cc1C(=O)c1ccc(C)cc1	DT40 TDP1 CPT inconclusive, DT40 TDP1 no CPT 23µM (no result: TDP1 inh)
Cc1ccc(Oc2nnc(-c3cccs3)c3ccccc23)cc1C	DT40 TDP1 CPT 18µM, DT40 TDP1 no CPT inconclusive
CCN(Cc1ccccc1)C(=O)C1CCN(S(=O)(=O)c2ccc3c(c2)CCCN3C(C)=O)CC1	DT40 TDP1 CPT inconclusive, TGFb SMAD3 inh inconclusive, DT40 TDP1 no CPT inconclusive (no result: IL1B secr inh)
COc1ccc(-c2nc(CCNC(=O)c3cccs3)cs2)cc1OC	DT40 TDP1 CPT inconclusive, DT40 TDP1 no CPT 21µM (no result: IL1B secr inh)
Cc1ccc(S(=O)(=O)/N=C(/Nc2ccc3[nH]c(=O)[nH]c3c2)c2ccc(F)cc2)cc1	none
O=c1c(Cl)c2oc3ccccc3nc-2c2ccccc12	DT40 TDP1 CPT inconclusive, TGFb SMAD3 inh 5µM, DT40 TDP1 no CPT inconclusive
NC(c1csc(NC(=O)Nc2ccccc2Cl)n1)C1CCCCC1 (stereo not drawn)	DT40 TDP1 CPT 23µM, TGFb SMAD3 inh inconclusive, DT40 TDP1 no CPT 16µM (no result: TDP1 inh)
COc1ccccc1/C=C/C(=O)OCC(=O)Nc1cc(C(F)(F)F)ccc1N1CCOCC1	DT40 TDP1 CPT 4.1µM, DT40 TDP1 no CPT 2.6µM
COc1c(C)cc(Br)cc1C(=O)Nc1ccccc1C	DT40 TDP1 CPT inconclusive, DT40 TDP1 no CPT inconclusive
Cc1occc1C(=O)NNC(=O)c1ccccc1[N+](=O)[O-]	none
COc1ccc(-c2nnc(SC(C)C(=O)Nc3cccc(Cl)c3)o2)cc1 (stereo not drawn)	DT40 TDP1 no CPT inconclusive, IL1B secr inh inconclusive
COc1ccc(-c2ccnc(-c3ccncc3)n2)cc1	DT40 TDP1 CPT inconclusive, DT40 TDP1 no CPT 16µM
CCC(=O)N1CCc2cc(S(=O)(=O)CCC(=O)N3CCN(c4ccccc4Cl)CC3)ccc21	DT40 TDP1 CPT 18µM, DT40 TDP1 no CPT inconclusive (no result: IL1B secr inh)
CCc1ccc(NC(=O)Cc2ccc(OC)cc2)cc1	none (no result: DT40 TDP1 CPT, TGFb SMAD3 inh, DT40 TDP1 no CPT, HepG2 tox, IL1B secr inh)
CCN(CC)c1ccc(/C=C/c2nccc3ccccc23)cc1	DT40 TDP1 CPT inconclusive, DT40 TDP1 no CPT 12.6µM (no result: IL1B secr inh, TDP1 inh)
Cc1ccc(C2=C/C(=C/c3cccs3)C(=O)O2)cc1	none
CCOc1ccc(/C(O)=C2/C(=O)C(=O)N(c3ccccn3)C2c2ccc(F)cc2)c(C)c1 (stereo not drawn)	DT40 TDP1 CPT inconclusive, DT40 TDP1 no CPT inconclusive (no result: TDP1 inh)
CCN(c1ccccc1)S(=O)(=O)c1cc(C(=O)NCC(c2ccco2)N2CCCCC2)ccc1C (stereo not drawn)	DT40 TDP1 CPT inconclusive, DT40 TDP1 no CPT inconclusive, IL1B secr inh -79.4
COc1ccc(NC(=O)C2CCCN(CCCc3ccccc3)C2)cc1OCC(C)C (stereo not drawn)	DT40 TDP1 CPT 7.3µM, TGFb SMAD3 inh inconclusive, DT40 TDP1 no CPT 5.2µM, IL1B secr inh -85

Screening data as filed in PubChem.
